Experimental findings from PubChem BioAssay AID2102 (Southern Research Specialized Biocontainment Screening …, 2009) are described below.

Among all 1,100 compounds or so, about 210 (19%) were called active. No rule for the calls is given here. Not all results are given here. Results with a measured potency or affinity are listed apart.

A short description of this assay: cell viability loss from selected hits – cytotoxicity control for SV40 T antigen inhibitor project, dose response (AID 2102).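 Also: cells exposed to compounds for 72 hours.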 The following applies: Host cell viability cytotoxicity counter-screen; series mostly up to 50 µM. In general terms: A counterscreen serves to expose hits that act by an unwanted route or on another target.
On to `CN(C)c1ccc(NC(=O)c2cccc(N3C(=O)CCC3=O)c2)cc1`, for which the compound was called inactive.

In the case of `O=C(O)[C@H]1CCCC[C@H]1C(=O)Nc1ccc(Nc2ccccc2)cc1`, the compound was called inactive. As for `CCOc1ccc(-c2nc(=S)[nH][nH]2)cc1`, the compound was classed as inactive. Turning to `COc1ccc(/C=N/NC(=O)c2cc(O)c(O)c(O)c2)cc1Cn1cc([N+](=O)[O-])cn1`, the call was inactive. Take `C=CCNC(=S)Nc1ccc(N(C)C)cc1`: the compound was called inactive. The same measure for `COc1cc(/C=N/NC(=O)c2ccc(Cn3cc([N+](=O)[O-])cn3)o2)cc(Br)c1O`: “inactive”; for `CCc1cc(C(=O)N/N=C/c2ccc(O)cc2)c2ccccc2n1`: “inactive”; for `COc1cc(/C=N/NC2=NCCCCC2)ccc1O`: “inactive”. In the case of `ClC(Cl)(c1nnnn1-c1ccccc1)c1nnnn1-c1ccccc1`, the compound was called inactive. As for `Oc1ccc(C2CNCCc3c2cc(O)c(O)c3Cl)cc1` (centres undefined), the outcome was inactive. For the compound `S=c1[nH]nc(-c2n[nH]c3c2CCC3)n1/N=C/C=C/c1ccco1`, the result was inactive.

As to `COc1cc(/C=N/NC(=O)CCn2nnc3ccccc32)ccc1O`, the call was inactive. `CC(C)C(=O)Nc1ccc(O)c(-c2csc(N)n2)c1`: the compound was called inactive. For `Cc1cc2cc3c(N)[nH]nc3nc2cc1C` the value was “inactive”; for `O=S(=O)(c1ccc(NC(=S)N/N=C/c2ccc(O)c(O)c2)cc1)N1CCOCC1`, “inactive”.

Consider `CN(C)C(=S)Nc1ccc(N2CCOCC2)cc1`, for which the compound was called inactive. Consider `Oc1ccc(NC(=S)Nc2ccccc2)cc1`, for which the compound was classed as inactive.

For `O=C1/C(=C/C=C/c2ccco2)SC(=S)N1NS(=O)(=O)c1ccccc1`, the compound was classed as inactive. For `O=C(CN1C(=O)/C(=C/c2ccco2)SC1=S)Nc1ccc(O)c(C(=O)O)c1`, the outcome was inactive. The same measure for `CCCCCCNC(=O)N[C@H](C(=O)NCCC[C@H]1CN2C(=NC[C@H]2C)N1CCC(c1ccccc1)c1ccccc1)C(C)O` (some centres undefined): “inactive”; for `COc1ccc(/C=N/Nc2nc(N3CCCC3)nc(N3CCCC3)n2)cc1O`: “inactive”; for `COc1cccc(C=Nc2ccc(N3CCOCC3)cc2)c1O`: “inactive”. `Cc1nn(-c2ccccc2)c2[nH]c(=O)c(CNc3ccc(N4CCOCC4)cc3)cc12`: the compound was called inactive. With `COc1cc(CNc2ccc3c(c2)OCCO3)ccc1OCC(N)=O`, the result was inactive. For `Cc1cc(C)nc(SSc2nc(C)cc(C)n2)n1` the value was “inactive”; for `CN1C=CC=C/C1=C(\C#N)c1nc2ccccc2[nH]1`, “inactive”. In the case of `O=Cc1cccn1-c1ccc(O)cc1`, the call was inactive. As to `Cc1ccc(NC(=O)CN2C(=O)N/C(=C/c3cccn3-c3ccc(C(=O)O)cc3)C2=O)cc1`, the result was inactive. Turning to `O=C(O)C1Nc2c(O)cc(Cl)c([N+](=O)[O-])c2C2C=CCC12` (centres undefined), the call was inactive. `CN(C)c1ccc(NC(=O)CSc2nc3c(c(=O)[nH]2)CCCC3)cc1`: the outcome was inactive. The same measure for `O=C1ON=C(c2ccccc2)/C1=C\c1ccco1`: “inactive”; for `Cc1ccc(C2=NOC(=O)/C2=C\c2ccc(C)o2)cc1`: “inactive”; for `O=C1C(=Cc2ccc(Br)o2)C(=O)c2ccccc21`: “inactive”. On to `CC1=NOC(=O)/C1=C\c1ccc(-c2ccc(Cl)c(C(=O)O)c2)o1`, for which the compound was called inactive. As to `Nc1nc[nH]c(=O)c1N=Cc1ccccc1`, the result was inactive. For `O=C(c1ccco1)N1CCCC(Nc2ccc3c(c2)OCCO3)C1` (centres undefined) the value was “inactive”. As to `c1cncc(CNc2ccc3c(c2)OCO3)c1`, the compound was called inactive. `O=C(c1ccc2ccccc2c1)N1CCN(c2ccc(O)cc2)CC1`: the result was inactive. As to `N#C/C(=C\c1ccc(O)c(O)c1)C(=O)c1ccc(O)c(O)c1`, the compound was classed as inactive. The same measure for `CCOC(=O)c1ccc2c(c1)C1C=CCC1C(C(=O)O)N2` (centres undefined): “inactive”; for `Oc1ccc(/C=N/NC(=S)NCC2CCCO2)cc1` (centres undefined): “inactive”.

Take `COc1ccc(-c2nc(O)c3cnccn23)cc1`: the call was inactive. Take `CCN(CC)c1ccc(NC(=O)c2ccco2)cc1`: the call was inactive.

For the compound `CCN(CC)c1ccc(NC(=O)c2ccccc2F)cc1`, the compound was called inactive. Consider `CC(=O)Nc1ccc(OC(=O)C(CCS(C)(=O)=O)N2C(=O)c3ccccc3C2=O)cc1` (centres undefined), for which the result was inactive. With `Oc1cc(O)cc(/C=C/c2ccc(O)c(O)c2)c1`, the compound was classed as inactive. For the compound `O=C(O)/C=C/c1ccc(O)c(O)c1`, the call was inactive. Take `COc1cc(/C=N/NC(=O)C(C)n2nnc3ccccc32)ccc1O` (centres undefined): the outcome was inactive. With `O=C(N/N=C/c1ccc(OC(=O)c2ccco2)cc1)c1ccc[n+]([O-])c1`, the compound was called inactive. The same measure for `Oc1ccc(O)c(-c2cnns2)c1`: “inactive”; for `O=C1CC(c2ccc(O)c(O)c2)Oc2c1ccc(O)c2O` (centres undefined): “inactive”; for `CC1=C(C)CS(=O)N(S(=O)(=O)c2ccc(Cl)cc2)C1` (centres undefined): “inactive”. Regarding `COc1cc(/C=N/Nc2nc3ccccc3[nH]c2=O)ccc1O`, the call was inactive. As to `COc1cccc(-n2c(=O)c3ccccc3n3c(=S)[nH]nc23)c1`, the compound was called inactive. Take `COc1cc(-c2nnc(SCc3cc(=O)oc4cc(O)c(O)cc34)o2)cc(OC)c1OC`: the outcome was inactive. As to `CCN(CC)CCN1C(=O)C(=O)/C(=C(/O)c2ccc(C)cc2)C1c1cccnc1` (centres undefined), the outcome was inactive.

For `CN=C1S/C(=C\c2ccc(O)c(OC)c2)C(=O)N1C`, the compound was classed as inactive. Consider `Cc1occc1C(=O)N/N=C/C=C/c1ccc(N(C)C)cc1`, for which the compound was called inactive. Take `COc1cc(/C=C2/C(=O)NN(c3ccc(Cl)c(Cl)c3)C2=O)cc([N+](=O)[O-])c1O`: the compound was classed as inactive. Consider `Cc1ccc(/C=N\NC(=O)COc2ccc(C)cc2[N+](=O)[O-])cc1`, for which the call was inactive. On to `CC(=O)CC1OC(=O)C(Br)=C1NCc1ccccc1` (centres undefined), for which the outcome was inactive.

As for `O=c1[nH]sc2ccccc12`, the result was inactive. As for `CN(C)c1ccc(NC(=S)NCC2CCCO2)cc1` (centres undefined), the result was inactive. For `Cc1[nH]c2ccccc2c1-c1csc(NC(=O)CSCC(=O)O)n1` the value was “inactive”; for `O=C1COc2ccc(N3C(=O)C=CC3=O)cc2N1`, “inactive”; for `COc1cc(/C=C2\C(=N)N3N=C(S(C)(=O)=O)SC3=NC2=O)ccc1OS(=O)(=O)c1ccc(C)cc1`, “inactive”.

Turning to `Cc1cc(-c2n[nH]c(=S)n2/N=C/c2c[nH]c3ccccc23)n[nH]1`, the result was inactive. In the case of `Cc1ccc2cc3c(N)[nH]nc3nc2c1`, the compound was classed as inactive. As for `COC(=O)CSc1nnc(CNc2ccc(OC)cc2)n1C`, the result was inactive. As for `C=CS(=O)c1sc(Cl)c(N2CCOCC2)c1[N+](=O)[O-]` (centres undefined), the call was inactive. As to `Cc1ccc2oc(=O)c(/C=C(\O)CC(C)C)nc2c1`, the outcome was inactive. Consider `Nc1ccc(Nc2nc3ccccc3[nH]2)cc1`, for which the compound was called inactive. Turning to `CCOC(=O)C1=C(C)N(c2ccccc2)C(=O)/C1=C\c1ccc(O)c(OC)c1`, the outcome was inactive. For `COc1ccc(NC2CCCN(C(=O)c3c(C)noc3C)C2)cc1` (centres undefined) the value was “inactive”.
